A short description of assay [1]: inhibitors of TNFa-induced NFkB p65 translocation, primary screen, imaging, HUVEC, MLSMR starter and 10KST1 sets (AID 438;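 active means inhibition above 20% together with a positive visual image hit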;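 further: compound added about 3h40 before a 20 min TNFalpha stimulation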;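 on inhibition: signal is the nuclear over cytoplasmic p65 intensity ratio per well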). As to conditions: HUVEC TNFa-induced p65 nuclear translocation; cell count: measured here: nuclei count (cytotoxicity indicator), at 2.08 µM; inhibition: at 2 µM, stronger effect = higher value, 0% TNFa-plus-vehicle, 100% no-TNFa wells.
The nature of assay [2]: inhibitors of mutant huntingtin aggregation, primary screen, imaging, exon1htt(103Q)mCFP cells, high-content imaging (AID 483;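 active means visual image review flags a hit and inhibition of aggregation exceeds 20%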;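 further: compound exposure lasted 3 days before fixation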;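 on nuclei count: percent of the per-plate median nuclei count of sample wells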). The following applies: exon1htt(103Q)mCFP cell line, aggregate imaging, at 2 µM; inhibition of aggregation: stronger effect = higher value; nuclei count: measured here: cell count, toxicity.
Assay [3] is described as follows: inhibitors of E-selectin induction by TNFa, primary screen, imaging, HUVEC, immunofluorescence, MLSMR starter and 10KST1 sets (AID 487;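 active means visually confirmed hit in the image check and inhibition above 20%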;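 on inhibition: signal is fraction of cell area covered by stained E-selectin grains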;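 on nuclei count: 100% = median nuclei count of all wells on the same plate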). The following applies: HUVEC TNFalpha-induced E-selectin immunofluorescence imaging, at 2 µM; inhibition: stronger effect = higher value; nuclei count: measured here: cell number, toxicity.
Assay [4] addresses Voltage-gated potassium channel subunit beta-2 (Rattus norvegicus) (UniProt P62483). The assay can be described thus: KvBeta enzyme negative modulators, primary screen, biochemical, NADPH fluorescence (AID 622;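 active means fluorescence slope higher than the sample average by over 3 SD, cut at about -0.22 in these data, passing the limit was not always enough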;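 further: slope of raw intensity against log time taken from 70 to 1610 s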). The following applies: recombinant KvBeta, 4-cyanobenzaldehyde reduction, at 10 µM, stronger effect = higher value.
For assay [5] the target is unchanged. The assay can be described thus: KvBeta positive modulators, primary screen, biochemical, NADPH fluorescence (AID 623;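 active means NADPH fluorescence slope more negative than the mean of all samples by about 3 SD, 99.7% confidence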;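 further: fluorescence intensity change per second fitted from 20 to 320 s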). As to conditions: Recombinant KvBeta, NADPH fluorescence decrease slope, 10 min; at 10 µM; stronger effect = lower value.
The target in assay [6] is Alpha-2C adrenergic receptor (Homo sapiens) (UniProt P18825). The assay can be described thus: modulators of alpha2C/GIRK thallium flux, primary screen, cell-based, HEK293 alpha2C/GIRK1/2 (AID 624;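 active means fluorescence slope after compound addition differing from the mean of all screened samples at 99.7% confidence, in either direction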;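 further: slope of fluorescence ratio to pre-addition baseline per second over 15 to 24 s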). The following applies: thallium flux BTC fluorescence, at 10 µM, actives lie on both sides.
Assay [7] in a line: inhibitors of Sendai virus-induced IRF3 signaling, primary screen, TLR/RLR signaling modifier project, cell-based, Sendai virus stimulus, luciferase, 10K MLSCN set (AID 602276;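 active means inhibition at or above 50% at 10 µM; inactive means inhibition below 50%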;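 further: firefly luciferase from ISG56 promoter only with Renilla not read in this screen; 0% = Sendai virus plus DMSO and 100% = medium plus DMSO without virus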). As to conditions: HEK293 RL24 IRF3 luciferase reporter, at 10 µM, stronger effect = higher value.
Assay [8] is described as follows: inhibitors of poly I:C-induced TLR3 signaling, primary screen, cell-based, poly I:C stimulus, luciferase, 10K MLSCN set (AID 602277). The following applies: HEK293-TLR3 RL24 IRF3 luciferase reporter, at 10 µM, stronger effect = higher value. Background: In a reporter assay the amount or activity of a reporter protein is the signal.

The results in this text go back to PubChem BioAssay.

The term inhibition denotes the relative decrease from the control value, in per cent.

Active and inactive are the calls of the source.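 How the source made its calls, unless noted: active means inhibition of the reporter signal at or above 50%; inactive means inhibition below 50%.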

Sequence of Alpha-2C adrenergic receptor (Homo sapiens) (P18825 whole entry, looked up): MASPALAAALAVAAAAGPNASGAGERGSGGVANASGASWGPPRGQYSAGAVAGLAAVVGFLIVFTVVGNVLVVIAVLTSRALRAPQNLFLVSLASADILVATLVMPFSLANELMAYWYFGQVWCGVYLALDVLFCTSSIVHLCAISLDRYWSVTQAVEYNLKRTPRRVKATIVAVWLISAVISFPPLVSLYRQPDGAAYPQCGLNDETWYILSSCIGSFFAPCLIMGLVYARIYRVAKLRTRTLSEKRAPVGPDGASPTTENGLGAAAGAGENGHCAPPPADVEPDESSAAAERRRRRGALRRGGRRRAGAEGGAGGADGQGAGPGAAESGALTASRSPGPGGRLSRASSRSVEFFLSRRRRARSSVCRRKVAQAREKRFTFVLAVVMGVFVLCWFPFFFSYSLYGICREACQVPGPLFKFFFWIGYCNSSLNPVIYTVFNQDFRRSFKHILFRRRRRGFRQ
Sequence of Voltage-gated potassium channel subunit beta-2 (Rattus norvegicus) (P62483 whole entry, looked up): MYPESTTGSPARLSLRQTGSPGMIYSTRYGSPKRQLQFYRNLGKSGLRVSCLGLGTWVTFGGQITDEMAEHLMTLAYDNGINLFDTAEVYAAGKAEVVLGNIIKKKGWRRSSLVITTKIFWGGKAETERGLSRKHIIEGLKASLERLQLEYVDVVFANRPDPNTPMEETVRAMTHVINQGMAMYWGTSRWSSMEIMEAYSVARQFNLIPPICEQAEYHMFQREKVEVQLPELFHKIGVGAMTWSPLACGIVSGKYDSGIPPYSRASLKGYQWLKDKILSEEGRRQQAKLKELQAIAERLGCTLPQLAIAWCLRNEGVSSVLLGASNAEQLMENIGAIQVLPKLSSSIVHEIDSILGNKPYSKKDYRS

For `Cc1cc2oc(=O)cc(C)c2c(=O)o1`, the cell count in assay [1] was determined as 411. Also, the inhibition in assay [1] is -15.8% (inactive); in assay [3] it was -2.6% (inactive); in assay [7] it was -5.14% (inactive); in assay [8] it was -17.4% (inactive). In addition, the inhibition of aggregation in assay [2] is -0.8% (inactive). For the same molecule, the nuclei count in assay [2] was 105%; in assay [3], 115%. In addition, the fluorescence slope in assay [4] was -0.391 (inactive). In addition, the NADPH fluorescence slope in assay [5] was 3.6e-05 (inactive). In assay [6], the slope is 0.00528 (inactive).

On to `CC1Cc2ccccc2N1C(=O)C12CCC(C)(C(=O)C1)C2(C)C` (stereo not drawn), for which the cell count in assay [1] turned out to be 387. The inhibition in assay [1] is -1.6% (inactive); in assay [3] it was -141% (inactive); in assay [7], -4.72% (inactive); in assay [8], 1.25% (inactive). Also, the inhibition of aggregation in assay [2] was -6.9% (inactive). Further, the nuclei count stood at 99.5% in assay [2] and 116% in assay [3]. The fluorescence slope in assay [4] is -0.544 (inactive). Further, the NADPH fluorescence slope in assay [5] is -7.5e-05 (inactive). The slope in assay [6] was 0.00468 (inactive).

In the case of `COC(=O)c1ccccc1NC(=O)c1ccc(COc2ccccc2)o1`, in assay [1], the cell count was 845. Further, the inhibition in assay [1] is -8.3% (inactive); in assay [3], -19.3% (inactive); in assay [7] it was -25.9% (inactive); in assay [8], -60.3% (inactive). Moreover, the inhibition of aggregation in assay [2] was 6.6% (inactive). The nuclei count in assay [2] turned out to be 113%; in assay [3] it was 114%. The fluorescence slope in assay [4] was -0.63 (inactive). In addition, in assay [5], the NADPH fluorescence slope is -3.5e-05 (inactive). In addition, the slope in assay [6] is 0.00572 (inactive).

With `c1ccc(CCNc2ccc3nncn3n2)cc1`, the cell count in assay [1] amounted to 593. For the same molecule, the inhibition in assay [1] is 5.8% (inactive); in assay [3], -9.2% (inactive); in assay [7], 6.01% (inactive); in assay [8], 12.8% (inactive). Moreover, the inhibition of aggregation in assay [2] was -3.1% (inactive). The results for the nuclei count in assay [2] and in assay [3] were 106% and 121%, respectively. In addition, in assay [4], the fluorescence slope was -0.501 (inactive). In addition, the NADPH fluorescence slope in assay [5] was -2.4e-05 (inactive). In addition, the slope in assay [6] is 0.00573 (inactive).

As to `CN1CCc2c(sc3c2c(=O)n(-c2ccccc2)c2nnc(SCc4ccc(F)cc4)n32)C1`, in assay [1], the cell count worked out at 375. Further, the inhibition was 2.1% (inactive) in assay [1], -45% (inactive) in assay [3], 4.98% (inactive) in assay [7] and -12.6% (inactive) in assay [8]. Moreover, the inhibition of aggregation in assay [2] was 9.2% (inactive). In addition, the results for the nuclei count in assay [2] and in assay [3] were 73.7% and 210%, respectively. Besides, the fluorescence slope in assay [4] is -0.608 (inactive). Moreover, the NADPH fluorescence slope in assay [5] is -5.9e-06 (inactive). The slope in assay [6] is 0.00622 (inactive).

On to `CCCC1(CCC)NC(=O)NC1=O`, for which the cell count in assay [1] is 548. For the same molecule, the inhibition is -3.3% (inactive) in assay [1], -34.4% (inactive) in assay [3], 6.49% (inactive) in assay [7] and 14.1% (inactive) in assay [8]. In assay [2], the inhibition of aggregation was -41.1% (inactive). Moreover, the values for the nuclei count in assay [2] and in assay [3] were 65.5% and 107%, respectively. For the same molecule, the fluorescence slope in assay [4] was -0.491 (inactive). In assay [5], the NADPH fluorescence slope was -4.7e-05 (inactive). Besides, the slope in assay [6] was 0.00587 (inactive).

Consider `CCCCOCCCNC(=O)c1ccccc1OCC`, for which the cell count in assay [1] turned out to be 365. For the same molecule, the inhibition in assay [1] was 8.5% (inactive); in assay [3], 33.7% (inactive); in assay [7], 11.1% (inactive); in assay [8], 7.39% (inactive). Further, the inhibition of aggregation in assay [2] was 0.7% (inactive). Further, the nuclei count is 111% in assay [2] and 116% in assay [3]. Moreover, the fluorescence slope in assay [4] was -0.317 (inactive). Moreover, the NADPH fluorescence slope in assay [5] is -6.3e-05 (inactive). In addition, the slope in assay [6] was 0.00615 (inactive).

On to `CS(=O)(=O)N(Cc1nc2sc3c(c2c(=O)[nH]1)CCCC3)C1CCCCC1`, for which, in assay [1], the cell count worked out at 352. Further, the inhibition in assay [1] is 0.8% (inactive); in assay [3], -6.2% (inactive); in assay [7], 4.56% (inactive); in assay [8], 14.4% (inactive). For the same molecule, in assay [2], the inhibition of aggregation was -9.4% (inactive). The nuclei count in assay [2] was determined as 106%; in assay [3], 110%. Besides, in assay [4], the fluorescence slope is -0.612 (inactive). Besides, the NADPH fluorescence slope in assay [5] was -4.9e-05 (inactive). The slope in assay [6] is 0.00352 (inactive).

For `CC(=O)Nc1ccc2c(c1)nc(CCNC(=O)c1ccccc1)n2C`, the cell count in assay [1] was 450. Further, the inhibition is 1.3% (inactive) in assay [1], -62.8% (inactive) in assay [3], 1.9% (inactive) in assay [7] and 98.7% (active) in assay [8]. Further, in assay [2], the inhibition of aggregation was -15.3% (inactive). Further, the nuclei count in assay [2] amounted to 92.7%; in assay [3], 170%. Further, the fluorescence slope in assay [4] is -0.54 (inactive). Besides, in assay [5], the NADPH fluorescence slope was -4.9e-05 (inactive). In assay [6], the slope was 0.00514 (inactive).

Consider `CCOCCCNC(=O)Cn1cc2c(n1)CCCCC2`, for which the cell count in assay [1] was 486. The inhibition in assay [1] was -2.3% (inactive); in assay [3], -25.4% (inactive); in assay [7], 3.75% (inactive); in assay [8], 19.9% (inactive). Moreover, the inhibition of aggregation in assay [2] is 19.4% (inactive). The results for the nuclei count in assay [2] and in assay [3] were 88.9% and 109%, respectively. Also, in assay [4], the fluorescence slope is -0.605 (inactive). The NADPH fluorescence slope in assay [5] was -1.2e-05 (inactive). For the same molecule, in assay [6], the slope is 0.00693 (inactive).

Consider `Cc1nnc(SCC(=O)Nc2ccc(Br)cn2)[nH]c1=O`, for which the cell count in assay [1] was 359. The inhibition in assay [1] was -8.5% (inactive); in assay [3], -43.2% (inactive); in assay [7], 15.8% (inactive); in assay [8] it was 5.27% (inactive). Further, the inhibition of aggregation in assay [2] is 18.1% (inactive). Moreover, the nuclei count in assay [2] worked out at 117%; in assay [3] it was 114%. Further, in assay [4], the fluorescence slope was -0.426 (inactive). Besides, in assay [5], the NADPH fluorescence slope is -1.1e-05 (inactive). In addition, in assay [6], the slope is 0.00432 (inactive).

For `Cc1ccc2[nH]c(=O)c3cc(C(=O)NCCN4CCN(C)CC4)sc3c2c1`, in assay [1], the cell count was 526. In addition, the inhibition is -0.5% (inactive) in assay [1], -14.1% (inactive) in assay [3], 10.4% (inactive) in assay [7] and 90.4% (active) in assay [8]. Besides, in assay [2], the inhibition of aggregation was 2.4% (inactive). The nuclei count in assay [2] worked out at 60%; in assay [3], 116%. The fluorescence slope in assay [4] was -0.229 (active). Further, the NADPH fluorescence slope in assay [5] was -4.2e-06 (inactive). In assay [6], the slope was 0.00573 (inactive).

As to `COC(=O)Cn1c(CN2CCN(c3ccccc3F)CC2)nc2c1c(=O)n(C)c(=O)n2C`, the cell count in assay [1] amounted to 633. For the same molecule, the inhibition in assay [1] was -1.4% (inactive); in assay [3], 7.8% (inactive); in assay [7], 7.96% (inactive); in assay [8], 19.6% (inactive). In assay [2], the inhibition of aggregation was -18.2% (inactive). Also, the nuclei count in assay [2] amounted to 90.2%; in assay [3], 87.6%. Besides, the fluorescence slope in assay [4] is -0.555 (inactive). The NADPH fluorescence slope in assay [5] was -3.8e-05 (inactive). Besides, the slope in assay [6] was 0.0082 (inactive).
